Results taken from the supplement of paper PMC6089552.
Out of some 3,200 compounds screened, about 300 (9.4%) showed activity. The full list was thinned out, with actives kept by preference.

Test system: A673/TR/shEF
Assay: cell viability (LOESS-normalised, relative to median of negative controls) (log2 ratio); higher = more viable cells (less compound effect), active = hit call of the paper (over 3 MAD below the median)
Conditions: treatment time: 72 h
In short: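 For three days, A673/TR/shEF Ewing sarcoma cells in 384-well plates (1,500 per well) were treated with library compounds at two or more concentrations or with DMSO controls, after doxycycline had been added or withheld 24 h beforehand to induce EWS-FLI1 shRNA knockdown. Viability was read by CellTiter-Glo luminescence on an Envision reader. The data were LOESS-corrected per plate, divided by the median of negative controls and log2-transformed.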

[1] = 0.25 µM, library screen: screen1, EWS-FLI1 expression: high (no doxycycline)
[2] = 0.25 µM, library screen: screen1, EWS-FLI1 expression: low (doxycycline-induced shRNA knockdown)
[3] = 2.5 µM, library screen: screen1, EWS-FLI1 expression: high (no doxycycline)
[4] = 2.5 µM, library screen: screen1, EWS-FLI1 expression: low (doxycycline-induced shRNA knockdown)
[5] = 0.25 µM, library screen: screen2, EWS-FLI1 expression: high (no doxycycline)
[6] = 0.25 µM, library screen: screen2, EWS-FLI1 expression: low (doxycycline-induced shRNA knockdown)
[7] = 2.5 µM, library screen: screen2, EWS-FLI1 expression: high (no doxycycline)
[8] = 2.5 µM, library screen: screen2, EWS-FLI1 expression: low (doxycycline-induced shRNA knockdown)
[9] = 0.025 µM, library screen: screen1, EWS-FLI1 expression: high (no doxycycline)
[10] = 0.025 µM, library screen: screen1, EWS-FLI1 expression: low (doxycycline-induced shRNA knockdown)
[11] = 25 µM, library screen: screen1, EWS-FLI1 expression: high (no doxycycline)
[12] = 25 µM, library screen: screen1, EWS-FLI1 expression: low (doxycycline-induced shRNA knockdown)
[13] = 0.103 µM, library screen: screen3, EWS-FLI1 expression: high (no doxycycline)
[14] = 0.103 µM, library screen: screen3, EWS-FLI1 expression: low (doxycycline-induced shRNA knockdown)
[15] = 0.308 µM, library screen: screen3, EWS-FLI1 expression: high (no doxycycline)
[16] = 0.308 µM, library screen: screen3, EWS-FLI1 expression: low (doxycycline-induced shRNA knockdown)
[17] = 0.926 µM, library screen: screen3, EWS-FLI1 expression: high (no doxycycline)
[18] = 0.926 µM, library screen: screen3, EWS-FLI1 expression: low (doxycycline-induced shRNA knockdown)
[19] = 2.8 µM, library screen: screen3, EWS-FLI1 expression: high (no doxycycline)
[20] = 2.8 µM, library screen: screen3, EWS-FLI1 expression: low (doxycycline-induced shRNA knockdown)
[21] = 8.3 µM, library screen: screen3, EWS-FLI1 expression: high (no doxycycline)
[22] = 8.3 µM, library screen: screen3, EWS-FLI1 expression: low (doxycycline-induced shRNA knockdown)
[23] = 25 µM, library screen: screen3, EWS-FLI1 expression: high (no doxycycline)
[24] = 25 µM, library screen: screen3, EWS-FLI1 expression: low (doxycycline-induced shRNA knockdown)

Measured: cell viability (log2)

NC(=Nc1nc2ccccc2o1)NC(=O)c1sc2ccccc2c1Cl
inactive: [1] 0.078 | [2] 0.000721 | [3] 0.0829 | [4] -0.0453

COC1=C(OC)C(=O)c2ccccc2C1=O
inactive: [5] 0.153 | [6] 0.0608 | [7] 0.12 | [8] 0.0758

O=C1c2ccccc2-c2n[nH]c3cccc1c23
inactive: [9] 0.132 | [10] 0.0656 | [1] 0.181 | [2] -0.0312 | [3] -0.0168 | [4] 0.228 | [12] 0.104
active: [11] -0.11

CCC(C)CCCCC(=O)NC(CCNCS(=O)(=O)O)C(=O)NC(C(=O)NC(CCNCS(=O)(=O)O)C(=O)NC1CCNC(=O)C(C(C)O)NC(=O)C(CCNCS(=O)(=O)O)NC(=O)C(CCNCS(=O)(=O)O)NC(=O)C(CC(C)C)NC(=O)C(CC(C)C)NC(=O)C(CCNCS(=O)(=O)O)NC1=O)C(C)O (centres undefined)
inactive: [1] 0.117 | [2] 0.0486 | [3] 0.103 | [4] -0.0146

CC(C)(O)CC[C@@H](O)[C@@](C)(O)[C@H]1CC[C@@]2(O)C3=CC(=O)[C@@H]4C[C@@H](O)[C@@H](O)C[C@]4(C)[C@H]3CC[C@]12C
inactive: [1] 0.0407 | [2] 0.101 | [3] 0.0783 | [4] 0.0234

C=C1C(CCl)(CCl)C2(Cl)C(Cl)C(Cl)C1(Cl)C2(Cl)Cl (centres undefined)
inactive: [1] 0.0656 | [2] 0.021 | [3] 0.0692 | [4] 0.132

COC(=O)[C@@H]1OC(=O)C2OC23[C@@]1(C)CCC1[C@@]2(C)CCC(=O)C(C)(C)C2C[C@@H](OC(C)=O)[C@]13C (some centres undefined)
inactive: [1] 0.0302 | [2] 0.00682 | [3] 0.123 | [4] 0.0574

COC(=O)/C=C/c1cc(O)ccc1O
inactive: [9] 0.177 | [10] 0.0349 | [1] 0.18 | [2] 0.0134 | [5] 0.108 | [6] 0.184 | [4] -0.137 | [7] 0.0473 | [8] 0.11
active: [3] -0.379 | [11] -0.809 | [12] -0.511

O=C(/C=C/c1ccc(O)cc1O)c1ccccc1
inactive: [1] 0.0477 | [2] 0.0515 | [3] 0.136 | [4] 0.0296

COc1cc(/C=C/C(=O)O)ccc1O
inactive: [1] 0.0581 | [2] -0.0401 | [3] 0.12 | [4] -0.00647

CC(=O)O[C@@H]1CC[C@@]2(C)[C@H](CC[C@@H]3[C@@H]2C[C@H](OC(C)=O)[C@]2(C)[C@@H](C(C)=O)CC[C@@H]32)C1
inactive: [1] 0.135 | [2] 0.117 | [3] 0.0696 | [4] 0.102

CC(C1OC(C)(C)C(O)C1O)[C@@H]1CC[C@]2(C)C3=CCC4C(C)(C)C(=O)CC[C@]4(C)C3CC[C@@]12C (some centres undefined)
inactive: [1] 0.062 | [2] 0.126 | [3] 0.148 | [4] 0.137

Brc1ccc([C@H]2CN3CCSC3=N2)cc1
inactive: [9] 0.216 | [10] 0.000942 | [1] 0.234 | [2] 0.105 | [5] -0.0213 | [6] 0.123 | [4] -0.0691 | [7] 0.117 | [8] 0.109
active: [3] -0.357 | [11] -0.468 | [12] -0.309

c1ccc([C@H]2CN3CCSC3=N2)cc1
inactive: [9] 0.0743 | [10] 0.0216 | [13] 0.103 | [14] 0.000516 | [1] 0.0991 | [2] 0.0737 | [5] 0.069 | [6] 0.0838 | [15] 0.127 | [16] 0.0938 | [17] 0.0997 | [18] 0.0447 | [4] 0.0839 | [7] 0.126 | [8] 0.0627 | [19] 0.136 | [20] 0.0913 | [21] 0.12 | [22] 0.085 | [12] -0.0899 | [23] 0.0427 | [24] 0.11
active: [3] -0.0948 | [11] -0.295

c1ccc(C2CN3CCSC3=N2)cc1 (centres undefined)
inactive: [9] 0.0711 | [10] 0.0575 | [1] 0.0459 | [2] 0.00911 | [5] 0.102 | [6] 0.0185 | [4] 0.107 | [7] 0.166 | [8] 0.00181 | [12] 0.0697
active: [3] -0.215 | [11] -0.261

CC(=O)O[C@@H]1C=C[C@@]2(C)C(C[C@@H](OC(C)=O)[C@@]3(C)C4=CC(=O)O[C@@H](c5ccoc5)[C@]4(C)CCC23)C1(C)C (some centres undefined)
inactive: [1] 0.0555 | [2] 0.12 | [3] 0.1 | [4] 0.125

CC(=O)O[C@@H]1CC[C@@]2(C)C(=CC=C3[C@@H]4CC[C@H]([C@H](C)/C=C/[C@H](C)C(C)C)[C@@]4(C)CC[C@@H]32)C1
inactive: [1] 0.0486 | [2] 0.129 | [3] 0.176 | [4] 0.156

[Cl][Pt+2][Cl].[NH2-].[NH2-]
inactive: 0.025 µM, library screen: screen2, EWS-FLI1 expression: high (no doxycycline) 0.0701 | 0.025 µM, library screen: screen2, EWS-FLI1 expression: low (doxycycline-induced shRNA knockdown) 0.092 | [13] 0.0436 | [14] 0.101 | [1] 0.0699 | [2] 0.0806 | [5] 0.126 | [6] 0.0568 | [15] 0.119 | [16] 0.0647 | [17] 0.132 | [18] 0.00232 | [3] 0.0557 | [4] 0.0761 | [7] 0.062 | [8] 0.0651 | [19] 0.0695 | [20] 0.05 | [21] 0.0685 | [22] 0.0664 | 25 µM, library screen: screen2, EWS-FLI1 expression: high (no doxycycline) 0.079 | 25 µM, library screen: screen2, EWS-FLI1 expression: low (doxycycline-induced shRNA knockdown) 0.0718 | [23] 0.135 | [24] 0.0626

CC(C)CCC[C@@H](C)[C@H]1CC[C@H]2[C@@H]3CC[C@H]4C[C@@H](O)CC[C@]4(C)[C@H]3CC[C@]12C
inactive: [1] 0.0663 | [2] 0.113 | [3] 0.0848 | [4] 0.113
